Inconclusive results are not listed. The source made the active and inactive calls. Unless noted, calls come from the whole dose curve; as a rule, active = well fitted curve in the direction sought with a large enough effect; inconclusive = small, poorly fitted or top-dose-only effect, or another doubt; inactive = no such curve, though single readings can be large; an effect the other way counts as inactive or inconclusive.
Key:
[1] = Cell Viability - BJ (AID 421; calls by dose curve;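 note: potency is the fitted concentration of half-maximal effect; cells exposed to compound for 40 hours at 37 °C before readout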); conditions: BJ fibroblast viability, qHTS
In short: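 Normal human BJ foreskin fibroblasts, 1500/well in complete medium, treated 40 hr at 37 °C. Cellular ATP by CellTiter-Glo luminescence; normalized to DMSO and 100 uM tamoxifen, AC50 from Hill fit.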

[2] = Cell Viability - Jurkat (AID 426;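 active = dose-dependent loss of cell ATP signal giving a full or clear fitted curve, ranked by lower potency value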; note: potency is the fitted concentration of half-maximal effect); conditions: qHTS
In short: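 qHTS, 1536-well; Jurkat E6-1, 5000 cells/well, complete medium; cpd 40 hr, 37 °C; CellTiter-Glo 20 min RT; luminescence. AC50 by Hill fit.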

[3] = Cell Viability - Hek293 (AID 427;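 active = compounds whose dose-response curve shows a full or clear partial loss of cell viability, called from curve shape rather than a numeric limit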;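 note: potency is the fitted concentration of half-maximal effect; cells exposed to compound for 40 hours at 37 °C before reading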); conditions: qHTS
In short: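 HEK293 cells in complete medium were exposed to compound for 40 hr at 37 °C, then cellular ATP was read by CellTiter-Glo luminescence. Data were normalized to DMSO (basal) and 100 uM tamoxifen (100% inhibition), and AC50 came from Hill fits.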

[4] = Cell Viability - HepG2 (AID 433; calls by dose curve;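 note: potency is the fitted concentration of half-maximal effect; potency for ATP loss meaning cytotoxicity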); conditions: qHTS
In short: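 Cytotoxicity read as ATP loss (CellTiter-Glo luminescence) after 40 hr compound exposure of HepG2, 1500 cells/well, 37 °C. AC50 by Hill equation; 0% set by DMSO, 100% inhibition by 100 uM tamoxifen.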

[5] = Cell Viability - MRC5 (AID 434; calls by dose curve;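 note: potency is the fitted concentration of half-maximal effect; potency reflects cytotoxicity seen as loss of intracellular ATP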); conditions: MRC5 lung fibroblast viability, qHTS
In short: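 MRC5 normal human lung fibroblasts, 1500 cells/well, exposed to compound for 40 hr at 37 C. Cellular ATP was read by CellTiter-Glo luminescence; data normalized to DMSO and 100 uM tamoxifen, with AC50 from Hill fits.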

[6] = Cell Viability - SK-N-SH (AID 435; calls by dose curve; note: potency is the fitted concentration of half-maximal effect); conditions: SK-N-SH neuroblastoma cell viability qHTS
In short: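 qHTS cytotoxicity: CellTiter-Glo ATP luminescence after 40 h compound exposure of human neuroblastoma SK-N-SH cells at 37 °C. AC50 derived by Hill-equation fitting, with DMSO as basal and 100 uM tamoxifen as full inhibition.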

[7] = target: Mitogen-activated protein kinase 10 (Mus musculus) (UniProt Q61831); experiment: JNK3 AlphaScreen Assay (AID 530; active = well fitted curve in either direction with a large enough effect, not every such curve was filed as active;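 note: kinase came from lysate of stimulated human HepG2 cells; signal reports phosphorylation of biotinylated GST-cJun 1-79 at Ser73 with 10 µM ATP; % is set by controls: 0 for no effect and ±100 for the full control effect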); conditions: JNK3 lysate, c-Jun phosphorylation; series mostly up to 57.1 µM
In short: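 Pre-activated (IL-1β/TNFα) JNK3 in HepG2 lysates phosphorylates biotin-GST-cJun(1-79), 10 uM ATP; anti-phospho-cJun(Ser73) AlphaScreen read at room temperature, pH 7.6 Tris buffer. Compounds pre-incubated 15 min as titrations.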

[8] = Cell Viability - HUV-EC-C (AID 542); conditions: HUV-EC-C endothelial cell viability, qHTS; series mostly up to 92.2 µM; note: % is set by controls: 0 for no effect and ±100 for the full control effect; nearly all actives have a fitted effect of over 35% in size
In short: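 qHTS cytotoxicity: HUV-EC-C, 1000 cells/well, 5 hr settle, compound 40 hr 37 °C, CellTiter-Glo, luminescence. AC50 via Hill equation.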

[9] = Cell Viability - H-4-II-E (AID 543); conditions: H-4-II-E rat hepatoma viability; series mostly up to 92.2 µM; note: % is set by controls: 0 for no effect and ±100 for the full control effect; nearly all actives have a fitted effect of over 35% in size
In short: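 Luminescent ATP signal (CellTiter-Glo) served as the viability read-out, with cytotoxicity seen as a concentration-dependent ATP drop. Cells were treated for 40 hours in complete medium. AC50 values derive from Hill-equation modelling.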

[10] = Cell Viability - SH-SY5Y (AID 544); conditions: SH-SY5Y neuroblastoma cell viability; series mostly up to 92.2 µM; note: nearly all actives have a fitted effect of over 55% in size
In short: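 Luminescent ATP read-out (CellTiter-Glo) measures loss of viable SH-SY5Y neuroblastoma cells after 40 hr compound exposure at 37 °C. AC50 values derive from standard Hill modelling of qHTS concentration-response data.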

[11] = Cell Viability - Renal Proximal Tubule (AID 545); conditions: renal proximal tubule cells viability, primary cells of rat origin; at 91.7 µM (top of the series); note: nearly all actives have a fitted effect of over 40% in size
In short: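 Viability taken as intracellular ATP (CellTiter-Glo luminescence) after 40 hr, 37 °C compound treatment of primary proximal tubule cells from rat kidney, 1000 cells/well; Hill-equation fits of qHTS concentration-response data gave AC50.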

[12] = Cellular Toxicity (caspase-3) HepG2 (AID 654); conditions: HepG2 caspase-3 activation, luminescence, 0% = DMSO only, 100% = tamoxifen; series mostly up to 92.2 µM;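 note: cells exposed to compound for 16 hours before reading; 0% = DMSO alone and 100% = caspase signal from 100 µM tamoxifen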
In short: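 Cells plated 5 hr at 37 °C, compound added, incubated 16 hr at 37 °C. Caspase-Glo 3/7 reagent followed, 20 min at room temperature, then luminescence read. Activation scored as signal increase; AC50 from Hill fit.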

[13] = Cellular Toxicity (caspase-3) Jurkat (AID 655); conditions: Jurkat caspase-3 activation, luminescence, DMSO = 0%, tamoxifen = 100%; at 92.2 µM (top of the series);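 note: cells exposed to compound for 16 h at 37 °C before reading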
In short: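 Luminescent Caspase-Glo 3/7 read-out (20 min, room temperature) after 16 h compound treatment at 37 C of 5000 Jurkat cells per well. AC50 derived by Hill-equation fitting, scaled between DMSO basal and 100 uM tamoxifen stimulation.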

[14] = Cellular Toxicity (caspase-3) HUV-EC-C (AID 656); conditions: HUV-EC-C cells, caspase-3 activation (apoptosis), vehicle = 0, 100 µM tamoxifen = 100%; series mostly up to 92.2 µM
In short: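 Luminescent Caspase-Glo 3/7 readout after 16 h, 37 °C compound exposure of HUV-EC-C endothelial cells, 1000 per well, complete medium. AC50 derived by Hill fitting, with DMSO as baseline and 100 uM tamoxifen as full activation.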

[15] = Cellular Toxicity (caspase-3) SHSY5Y (AID 657); conditions: SH-SY5Y caspase-3 activation, DMSO zero, 10 µM staurosporine = 100%; series mostly up to 91.7 µM
In short: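 Luminescent Caspase-Glo 3/7 read-out, 1 hr room temperature, follows 16 hours of compound treatment of SH-SY5Y cells at 37 °C. Normalization: DMSO basal, 10 uM staurosporine as 100%; AC50 values from Hill-equation concentration-response fits.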

[16] = Cellular Toxicity (caspase-3) BJ (AID 658); conditions: BJ fibroblasts, luminescence, normalized: DMSO 0%, staurosporine 100%; series mostly up to 91.7 µM
In short: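 BJ human foreskin fibroblasts, 1000 cells/well, treated 16 hours at 37 °C in complete medium; caspase 3/7 activity by Caspase-Glo luminescence after 1 hr at room temperature. Normalized to DMSO and 10 uM staurosporine; AC50 from Hill fits.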

[17] = Cellular Toxicity (caspase-3) MRC-5 (AID 659); conditions: MRC-5 cells, luminescence, normalized: DMSO 0%, 10 µM staurosporine 100%; series mostly up to 91.7 µM
In short: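 MRC-5 human normal lung fibroblasts, 1500 cells/well, treated 16 h at 37 °C in complete medium. Caspase 3/7 measured by Caspase-Glo luminescence after 1 h at room temperature. Normalized to DMSO and 10 uM staurosporine; AC50 from Hill fit.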

[18] = Cellular Toxicity (caspase-3) Mesangial (AID 660); conditions: mesangial cells, normalized: DMSO 0%, 100 µM tamoxifen 100%; series mostly up to 91.7 µM;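 note: combined caspase 3 and 7 activity read by Caspase-Glo luminescence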
In short: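 Mesangial cells, 1000/well, 5 h settle at 37 °C; compound 16 h, 37 °C; Caspase-Glo 3/7 reagent 20 min RT; luminescence. Norm.: DMSO = 0%, tamoxifen 100 uM = 100%. AC50, Hill fit.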

[19] = Cellular Toxicity (caspase-3) H-4-II-E (AID 663); conditions: H-4-II-E rat hepatoma; Potency: caspase-3 activation; series mostly up to 92.2 µM;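 note: cells exposed to compound for 16 hr before readout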
In short: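 Rat hepatoma H-4-II-E cells (1500/well) plated 5 hr, then exposed to compound titrations for 16 hr at 37 °C. Caspase-Glo 3/7 luminescence read after 20 min at RT; data normalized to DMSO and 100 uM tamoxifen, AC50 from Hill fits.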

[20] = Cellular Toxicity (caspase-3) Hek293 (AID 664); conditions: HEK293 caspase-3 activation, DMSO = 0%, 100 µM tamoxifen = 100%; series mostly up to 92.2 µM;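 note: cells exposed to compound for 16 h at 37 °C before readout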
In short: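 Cells plated, 5 hr at 37 °C; compounds added; 16 hr at 37 °C; Caspase-Glo 3/7 reagent, 20 min RT; luminescence read. Activation expressed relative to DMSO and 100 uM tamoxifen, AC50 by Hill model.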

[21] = Cellular Toxicity (caspase-3) N2a (AID 665); conditions: N2a cells, luminescence, normalized: DMSO 0%, 10 µM staurosporine 100%; series mostly up to 92.2 µM;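 note: compound exposure lasted 16 h at 37 °C before readout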
In short: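 N2a cells, 1500/well, 5 h settle at 37 °C; cpd 16 h, 37 °C; Caspase-Glo 3/7, 1 h RT; luminescence. Norm: DMSO = 0, 10 uM staurosporine = 100%. AC50, Hill fit.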

[22] = Cellular Toxicity (caspase-3) NIH 3T3 (AID 666); conditions: NIH 3T3 caspase-3 activation, apoptosis/toxicity, 0% DMSO, 100% is 100 µM tamoxifen; series mostly up to 92.2 µM;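 note: caspase signal read after 16 h compound exposure; 0% = DMSO basal and 100% = 100 µM tamoxifen stimulation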
In short: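 Luminescence from aminoluciferin released by caspase-3/7 cleavage of a peptide substrate served as read-out. Mouse fibroblast NIH 3T3 cells were exposed to compounds over a concentration range for 16 hours, and AC50 values came from standard Hill modelling.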

[23] = Cellular Toxicity (caspase-3) Renal Proximal Tubule (AID 667); conditions: renal proximal tubule cells, primary cells freshly taken from rat, solvent-only wells 0%, staurosporine 100%; series mostly up to 91.7 µM;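 note: cells exposed to compound for 16 hours at 37 °C before detection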
In short: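 Caspase 3/7 activation measured by luminescent aminoluciferin release in primary rat proximal tubule cells after 16 hr compound exposure at 37 °C. AC50 from Hill-fitted concentration-response, scaled between DMSO and 10 uM staurosporine.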

C=C(C)C1CC=C(C)C(O)C1 (stereo not drawn)
inactive: Potency [1] > 92 µM | Potency [2] > 92 µM | Potency [3] > 92 µM | Potency [4] > 92 µM | Potency [5] > 92 µM | Potency [6] > 92 µM | Potency [7] | outcome [8] | Potency [9] | Potency [10] | activity change, negative = cytotoxicity [11] 6.86% | outcome [12] | caspase-3 activation [13] -2.18% | outcome [14] | outcome [15] | outcome [16] | outcome [17] | outcome [18] | Potency [19] | outcome [20] | outcome [21] | outcome [22] | outcome [23]

Reference: PubChem BioAssay (NCATS)
